In the library only some 5.2% were active in any assay of this set; here they are far more common.
SKN-1 block: inhibitors of C. elegans SKN-1; 360,000 tested, 0.49% active; C. elegans VP596 Pgst-4::GFP/RFP ratio, acrylamide-induced, 24 h; inhibition, % at 21.8 µM; AID 624304;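 active = interference check ratio from 0.5 to 1.5 plus GFP to RFP signal ratio inhibition reaching or exceeding a fixed threshold, cut at about 30% in these data, passing the limit was not always enough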
Vif inh: HIV Vif inhibition. HEK293T cells, Vif self-association by quenched fluorescence, imaging, 24 h. 340,000 tested, 0.35% active. inhibition, % at 7.49 µM; in the data active = inhibition above about 50%, passing the limit was not always enough
GRIN3A LBD mod: NR3A (human) ligand-binding domain modulation. AID 1259313. Tm shift relative to glycine control, % at 25 µM. NR3A LBD differential scanning fluorimetry, Tm shift; 0% = protein alone, 100% = glycine-bound protein. 340,000 tested, 2.5% active;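 active = melting temperature shift of at least 10% of the positive control shift, at one fixed dose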
esBAF inh: inhibitors of esBAF chromatin remodeling in mouse ES cells | Bmi1-luciferase knock-in reporter, 24 h; 100% = twice the neutral-well signal | 350,000 tested, 2% active | reporter increase, % at 12.5 µM; in the data active = activation above about 40%;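 note: 0% = median of the plate's neutral control wells and 100% = double that signal; a rise in the Bmi1 reporter signal indicates esBAF inhibition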
SMARCA2 activ: increases SMARCA2 function in MMTV reporter cells; MG213 cells, MMTV-luciferase reporter, dexamethasone, overnight; activation, % at 9.1 µM; 370,000 tested, 1% active; AID 652017; in the data active = activation above about 7.8%;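 note: 0% = vehicle wells and 100% = reference activator wells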
NadD block: blocks S. aureus nicotinate mononucleotide adenylyltransferase. purified NadD enzyme, colorimetric absorbance read-out. inhibition, % at 20 µM. 360,000 tested, 0.78% active. AID 602399; in the data active = inhibition above about 26%
An asterisk follows results filed as active; ? = inconclusive; . = not tested or not shown; ! = not confirmed by another sample.

SMILES	SKN-1 block	Vif inh	GRIN3A LBD mod	esBAF inh	SMARCA2 activ	NadD block
NS(=O)(=O)c1ccc(N/N=C/C=C/c2ccccc2[N+](=O)[O-])cc1	15	-4	0	83*	1	-1
Oc1ccc(COCc2ccccc2)c2cccnc12	-15	4	-3	60*	3	5
COc1cccc(Cn2c(=S)[nH]c3ccc(N4CCOCC4)cc3c2=O)c1	-22	1	22*	30	-2	5
C[C@H](CO)N1C[C@H](C)[C@H](CN(C)S(=O)(=O)c2ccccc2F)OCc2ccccc2-c2ccccc2C1=O	.	.	.	-1	.	.
COc1cccc(-c2nc(-c3ccc(C(=O)O)cc3)no2)c1	3	-8	-1	8	5	-9
O=C(CSc1cn(CC(=O)N2CCOCC2)c2ccccc12)N1CCOCC1	13	-1	0	3	-1	1
Cc1occc1C(=O)Nc1ccc(OCc2ccccc2)cc1	25	4	26*	.	7	-8
O=C(N/N=C1\CCc2ccccc21)c1ccccc1Cl	0	33	0	.	3	3
Cc1cc(NC(=O)Nc2ccccc2F)ccc1Br	7	-9	26*	?	1	-4
Cc1ccc(NC(=O)NC(=O)N(c2ccccc2)S(C)(=O)=O)cc1	13	11	6	76*	1	-2
c1ccc(-c2cn3c(n2)SCC3)cc1	3	18	0	24	7.8*	0
C[C@H](CO)N1C[C@H](C)[C@@H](CN(C)C(=O)c2cnccn2)Oc2cc(C3=CCCC3)ccc2S1(=O)=O	.	.	.	-15	.	.
O=C(NCC[C@H]1CC[C@H](NS(=O)(=O)c2ccc(Oc3ccccc3)cc2)[C@@H](CO)O1)C1CC1	.	.	.	0	.	.
COCC(=O)Nc1ccc2c(c1)OC[C@@H](C)N(C(=O)c1ccncc1)C[C@H](C)[C@H](OC)CN(C)C2=O	.	.	.	-1	.	.
O=C(O)c1cncc(C#Cc2ccccc2)c1	17	-13	1	13	-1	-8
Cc1ccc(N/C=C/C(=O)c2cccs2)cc1C	39*	6	-9	.	5	-5
O=C(/C=C/c1c[nH]c2ccccc12)c1cccc2ccccc12	8	-4	28*	14	1	13
Cc1[nH]c2ccc(-c3nnc(SCC(=O)c4ccc(F)cc4)o3)cc2c1C	5	-8	29*	8	12*	-5
C=CCn1c2ccccc2c(=O)c2cc(C#Cc3ccccn3)ccc21	13	1	-13	70*	6	2
O=C(NCc1ccccc1)C1=C[C@@H](c2ccc(Br)cc2)C[C@@H](OCCCCO)O1	3	-4	-9	1	1	-7
CNc1cc(C)nc(-n2nc(C)cc2C)n1	30	20	11*	9	0	-1
O=C1S/C(=C\c2ccccc2)C(=O)N1CC(O)Cn1c2ccccc2c2ccccc21 (stereo not given)	-3	1	0	.	-2	1
Cc1cc(C)nc(NC(=O)c2cccc(Br)c2)n1	-4	2	0	-4	0	-3
CC(Oc1cccc(Cl)c1)C(=O)Nc1cc(Cl)ccc1N1CCOCC1 (stereo not given)	11	-6	21*	-5	2	0
Cc1cc(S(=O)(=O)Nc2cccc(C(=O)O)c2)c(C)c(S(=O)(=O)c2ccc(Cl)cc2)c1	-1	21	1	0	-2	-2
SMILES	SKN-1 block	Vif inh	GRIN3A LBD mod	esBAF inh	SMARCA2 activ	NadD block
Cc1ccccc1C(=O)Nc1ccc2c(C#N)c3nc4ccccc4nc3n2c1	36*	-10	1	.	0	13
COc1ccc(S(=O)(=O)N2C[C@@H](O)COC[C@@H]3O[C@H](CC(=O)N(C)C)CC[C@H]32)cc1	.	.	.	0	.	.
Cc1c(Cl)cccc1NC(=O)CC1Sc2ccccc2NC1=O (stereo not given)	23	-11	10*	0	0	-5
COc1ccccc1C(=O)Nc1ccnn1C1CCN(C(=O)c2cnsn2)CC1	13	-2	4	11	-1	-5
COc1ccc(NC(=O)Nc2ccc3c(c2)C(=O)N([C@@H](C)CO)C[C@@H](C)[C@@H](CN(C)C(=O)Nc2ccc4c(c2)OCO4)O3)cc1	.	.	.	2	.	.
COc1ccc(NC(=O)Nc2ccc3c(c2)C(=O)N([C@@H](C)CO)C[C@@H](C)[C@H](CN(C)Cc2ccncc2)O3)cc1	.	.	.	-4	.	.
Cc1ccc2oc(C(=O)N3CCCCCC3)c(C)c2c1	-18	4	0	64*	1	-8
Cn1cc(Br)c(C(=O)N/N=C/c2cc3c(cc2Cl)OCO3)n1	10	4	-1	47*	3	-2
COc1ccc(C(=O)Nc2cccc(-c3ccc(N4CCOCC4)nn3)c2)cc1OC	7	-14	-2	19	5	3
CC(=O)Nc1ccc(-c2csc(Nc3ccc(S(N)(=O)=O)cc3)n2)cc1	2	-1	-4	5	-5	5
CCCCC(=O)Nc1cc2nn(-c3ccc(OC)cc3)nc2cc1C	4	-3	-8	42*	3	5
CC=Cc1ccc2n(c1=O)C[C@H]1[C@H](CO)[C@@H](C(=O)N(C)C)[C@@H]2N1CC1CC1 (mixture of isomers)	.	.	.	-1	.	.
O=C(C[C@@H]1CC[C@H](NC(=O)c2cccnc2)[C@@H](CO)O1)NCc1ccncn1	.	.	.	4	.	.
COCCNC(=O)c1ccc2c3n(nc2c1)-c1ccc(C)cc1CO3	-6	.	-2	80*	5	1
O=C(Cn1cnc2ccccc2c1=O)NCCC(=O)Nc1ccc2c(c1)OCCO2	-19	9	-3	-11	-3	-5
COc1ccccc1CNC(=O)C[C@H]1C=C[C@H](NC(C)=O)[C@H](CO)O1	.	.	.	-5	.	.
C=CCOc1ccc(/C(O)=C2/C(=O)C(=O)N(CCCn3ccnc3)C2c2cccs2)cc1 (stereo not given)	-9	14	0	44*	6	29
CN(C)CCCNCCCNC(=O)c1ccco1	10	65*!	11*!	-7	-1	6
C[C@@H]1CN([C@@H](C)CO)C(=O)c2cc(NS(=O)(=O)c3ccc(F)cc3)ccc2O[C@@H]1CN(C)Cc1ccc(-c2ccccc2)cc1	.	.	.	-4	.	.
COc1ccc(/C=C2\CCc3ccccc3C2=O)cc1Cn1nc(C)cc1C	0	-24	5	-35	-2	0
Cc1n[nH]c(C)c1N1C(=O)c2cccc3c(N4CCCCCC4)ccc(c23)C1=O	5	.	-7	-11	5	0
CCOC(=O)C1CCN(C(=O)COC(=O)/C=C/c2ccccc2)CC1	-12	-2	2	-13	-2	-6
CNC(=O)C[C@H]1CC[C@@H]2[C@@H](COc3ccc(NC(=O)Nc4ccc(Cl)cc4)cc3C(=O)N2C)O1	.	.	.	-2	.	.
CN(CC(=O)Nc1ccc(F)cc1)C(=O)c1cn(-c2ccccc2)nc1-c1cccs1	8	-2	24*	1	-2	-4

Screening results deposited in PubChem BioAssay by several laboratories.
